Results filed as inconclusive are left out. The source made the active and inactive calls. Calls follow the shape of the dose curve; as a rule, active = well fitted curve in the direction sought with a large enough effect; inconclusive = small, poorly fitted or top-dose-only effect, or another doubt; inactive = no such curve, though single readings can be large; an effect the other way counts as inactive or inconclusive.
Legend:
[1] = Quantitative High-Throughput drug screen in 47 multiple myeloma cell lines against the NCATS MIPE library collection: H1112_PLB cell viability assay (AID 1918967; also: nearly all actives have a fitted effect of over 30% in size)
Procedure, shortened: (§1)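 CellTiter-Glo luminescence (ATP) after 48 h compound exposure, 37C/5% CO2; 500 cells/well; MIPE 4.0 approved/investigational drugs pinned in; DMSO = 100%, media only = 0% viability.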

[2] = Quantitative High-Throughput drug screen in 47 multiple myeloma cell lines against the NCATS MIPE library collection: NCIH929_DSMZ cell viability assay (AID 1918978); also: nearly all actives have a fitted effect of over 35% in size
Procedure, shortened: (§2)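 ATP-based luminescence (CellTiter-Glo, 5 min RT incubation) quantified surviving cells following two days' treatment with MIPE 4.0 agents at 37 °C, 5% CO2.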

[3] = Quantitative High-Throughput drug screen in 47 multiple myeloma cell lines against the NCATS MIPE library collection: OCIMY1_PLB cell viability assay (AID 1918979); also: nearly all actives have a fitted effect of over 35% in size
Procedure, shortened: as §2

[4] = Quantitative High-Throughput drug screen in 47 multiple myeloma cell lines against the NCATS MIPE library collection: MM1S_ATCC cell viability assay (AID 1918980); also: nearly all actives have a fitted effect of over 45% in size
Procedure, shortened: as §2

[5] = Quantitative High-Throughput drug screen in 47 multiple myeloma cell lines against the NCATS MIPE library collection: LP1_DSMZ cell viability assay (AID 1918982); also: nearly all actives have a fitted effect of over 35% in size
Procedure, shortened: as §2

[6] = Quantitative High-Throughput drug screen in 47 multiple myeloma cell lines against the NCATS MIPE library collection: KMS28PE_JCRB cell viability assay (AID 1918983); also: nearly all actives have a fitted effect of over 35% in size
Procedure, shortened: as §2

[7] = Quantitative High-Throughput drug screen in 47 multiple myeloma cell lines against the NCATS MIPE library collection: KMS34_JCRB cell viability assay (AID 1918985); also: nearly all actives have a fitted effect of over 40% in size
Procedure, shortened: as §2

[8] = Quantitative High-Throughput drug screen in 47 multiple myeloma cell lines against the NCATS MIPE library collection: OCIMY5_PLB cell viability assay (AID 1918988); also: nearly all actives have a fitted effect of over 65% in size
Procedure, shortened: as §2

[9] = Quantitative High-Throughput drug screen in 47 multiple myeloma cell lines against the NCATS MIPE library collection: KMS20_JCRB cell viability assay (AID 1918973); also: nearly all actives have a fitted effect of over 45% in size
Procedure, shortened: as §1

[10] = Quantitative High-Throughput drug screen in 47 multiple myeloma cell lines against the NCATS MIPE library collection: KMS26_JCRB cell viability assay (AID 1918975); also: nearly all actives have a fitted effect of over 45% in size
Procedure, shortened: (§3)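 We plated 500 myeloma cells per well, pinned in MIPE 4.0 compounds, and incubated for 48 hours at 37C. ATP was then quantified with CellTiter-Glo, with DMSO and media-only wells defining 100% and 0%.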

[11] = Quantitative High-Throughput drug screen in 47 multiple myeloma cell lines against the NCATS MIPE library collection: MM1R_ATCC cell viability assay (AID 1918981); also: nearly all actives have a fitted effect of over 35% in size
Procedure, shortened: as §2

[12] = Quantitative High-Throughput drug screen in 47 multiple myeloma cell lines against the NCATS MIPE library collection: L363_DSMZ cell viability assay (AID 1918984); also: nearly all actives have a fitted effect of over 40% in size
Procedure, shortened: as §2

[13] = Quantitative High-Throughput drug screen in 47 multiple myeloma cell lines against the NCATS MIPE library collection: KMS12PE_JCRB cell viability assay (AID 1918972); also: nearly all actives have a fitted effect of over 30% in size
Procedure, shortened: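 Inhibition of cell viability is measured here. Each line was plated at 500 cells per well, treated with MIPE 4.0 drugs, kept 48 hours at 37C, then assayed for ATP content by CellTiter-Glo luminescence.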

[14] = Quantitative High-Throughput drug screen in 47 multiple myeloma cell lines against the NCATS MIPE library collection: Karpas25_ECACC cell viability assay (AID 1918968; also: nearly all actives have a fitted effect of over 35% in size)
Procedure, shortened: as §1

[15] = Quantitative High-Throughput drug screen in 47 multiple myeloma cell lines against the NCATS MIPE library collection: KMS27_JCRB cell viability assay (AID 1918970); also: nearly all actives have a fitted effect of over 30% in size
Procedure, shortened: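 Myeloma cells (500 per well) were exposed to MIPE 4.0 compounds for 48 h at 37 °C, 5% CO2; viability was read as ATP luminescence with CellTiter-Glo, normalized to DMSO-only (100%) and media-only (0%) wells.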

[16] = Quantitative High-Throughput drug screen in 47 multiple myeloma cell lines against the NCATS MIPE library collection: KMS12BM_JCRB cell viability assay (AID 1918971); also: nearly all actives have a fitted effect of over 35% in size
Procedure, shortened: as §3

[17] = Quantitative High-Throughput drug screen in 47 multiple myeloma cell lines against the NCATS MIPE library collection: MOLP8_DSMZ cell viability assay (AID 1918977); also: nearly all actives have a fitted effect of over 45% in size
Procedure, shortened: as §2

[18] = Quantitative High-Throughput drug screen in 47 multiple myeloma cell lines against the NCATS MIPE library collection: KMS21BM_JCRB cell viability assay (AID 1918974); settings: ATP luminescence, 48 h; viability: at 45.8 µM (top of the series) unless noted
Procedure, shortened: as §1

[19] = Quantitative High-Throughput drug screen in 47 multiple myeloma cell lines against the NCATS MIPE library collection: MMM1_PLB cell viability assay (AID 1918976); also: nearly all actives have a fitted effect of over 35% in size
Procedure, shortened: as §2

[20] = Quantitative High-Throughput drug screen in 47 multiple myeloma cell lines against the NCATS MIPE library collection: OCIMY7_PLB cell viability assay (AID 1918987); also: nearly all actives have a fitted effect of over 65% in size
Procedure, shortened: as §2

Measured: Potency
Potency is read from the fitted curve at half-maximal effect.

O=C(NCCO[N+](=O)[O-])c1cccnc1
active: [4] 4.69 µM
inactive: [1] | [2] | [3] | [5] | [6] | [7] | [8]

CC1=C(C)C(=O)C(C(CCCCCC(=O)O)c2ccccc2)=C(C)C1=O (stereo not drawn)
inactive: [1] | [9] | [2]

O=P(O)(O)C(O)(Cn1ccnc1)P(=O)(O)O
inactive: [1] | [9] | [10] | [2] | [11] | [5] | [6] | [12] | [8]

CC1(C)CCC(C)(C)c2cc(NC(=O)c3ccc(C(=O)O)cc3)ccc21
active: [1] 10.5 µM | [13] 20.9 µM | [2] 14.8 µM | [4] 16.6 µM | [11] 13.2 µM | [8] 1.66 µM

CCCCCCCCOc1ccccc1C(=O)Nc1ccc(C(=O)OCC[N+](C)(CC)CC)cc1
active: [14] 9.35 µM | [15] 6.62 µM | [16] 18.7 µM | [13] 4.69 µM | [9] 16.6 µM | [10] 16.6 µM | [17] 20.9 µM | [2] 20.9 µM | [12] 4.69 µM | [7] 23.5 µM | [8] 20.9 µM

CCN(CCO)CCCC(C)Nc1ccnc2cc(Cl)ccc12 (stereo not drawn)
inactive: [1] | [13] | [18] | [10] | [2] | [5] | [12] | [7] | [8]

CC(C)C[C@H](NC(=O)[C@H](Cc1ccccc1)NC(=O)c1cnccn1)B(O)O
active: [1] 0.0132 µM | [16] 0.0148 µM | [9] 0.0148 µM | [10] 0.0148 µM | [19] 0.469 µM | [4] 0.0066 µM | [11] 0.0047 µM | [5] 0.0118 µM | [6] 0.0093 µM | [7] 0.0083 µM | [20] 0.001 µM | [8] 0.0047 µM

Cc1cccc(-c2[nH]ncc2-c2ccc3ncccc3n2)n1
active: [4] 14.8 µM
inactive: [1] | [19] | [2] | [3] | [12] | [7]

Clc1ccc(C(Cn2ccnc2)OCc2ccc(Sc3ccccc3)cc2)c(Cl)c1 (stereo not drawn)
active: [14] 18.7 µM | [15] 18.7 µM | [16] 26.4 µM | [13] 18.7 µM | [18] 26.4 µM | [4] 18.7 µM | [11] 26.4 µM | [5] 23.5 µM | [12] 20.9 µM | [8] 26.4 µM

O=C(O)c1cccnc1Nc1cccc(C(F)(F)F)c1
inactive: [1] | [9] | [2] | [3] | [4] | [11] | [5] | [6] | [12] | [7]

CC(=O)N1CCN(c2ccc(OC[C@H]3CO[C@](Cn4ccnc4)(c4ccc(Cl)cc4Cl)O3)cc2)CC1
inactive: [12]
active: [1] 8.33 µM | [13] 5.26 µM | [9] 7.43 µM | [2] 9.35 µM | [11] 11.8 µM | [6] 6.62 µM | [7] 13.2 µM | [8] 18.7 µM

COC(=O)N[C@H](C(=O)N[C@@H](Cc1ccccc1)[C@@H](O)CN(Cc1ccc(-c2ccccn2)cc1)NC(=O)[C@@H](NC(=O)OC)C(C)(C)C)C(C)(C)C
inactive: [1] | [2] | [3] | [4] | [12]
active: [16] 20.9 µM | [7] 20.9 µM

Clc1ccc(C(Cn2ccnc2)OCc2c(Cl)cccc2Cl)c(Cl)c1 (stereo not drawn)
active: [14] 26.4 µM | [15] 23.5 µM | [16] 23.5 µM | [18] 20.9 µM | [12] 18.7 µM | [20] 29.6 µM

N[C@@H](Cc1cc(I)c(Oc2cc(I)c(O)c(I)c2)c(I)c1)C(=O)O
inactive: [1] | [13] | [2] | [3] | [4] | [11] | [6] | [12]

CN(C)C(=O)COC(=O)Cc1ccc(OC(=O)c2ccc(N=C(N)N)cc2)cc1
active: [1] 14.8 µM | [4] 11.8 µM | [12] 5.26 µM
inactive: [17] | [5]

COc1c2occc2cc2ccc(=O)oc12
inactive: [1] | [10] | [11] | [5] | [6] | [12] | [7]
active: [16] 20.9 µM | [2] 5.26 µM | [4] 18.7 µM

O=C1c2ccccc2-c2n[nH]c3cccc1c23
active: [4] 14.8 µM
inactive: [1] | [5]

CN(C)CCCC1(c2ccc(F)cc2)OCc2cc(C#N)ccc21 (stereo not drawn)
active: [1] 8.33 µM | [4] 18.7 µM | [20] 11.8 µM | [8] 18.7 µM
inactive: [13] | [10] | [5] | [12] | [7]

CC[C@]1(O)C[C@H]2CN(CCc3c([nH]c4ccccc34)[C@@](C(=O)OC)(c3cc4c(cc3OC)N(C=O)[C@H]3[C@@](O)(C(=O)OC)[C@H](OC(C)=O)[C@]5(CC)C=CCN6CC[C@]43[C@@H]65)C2)C1
active: [1] 0.0093 µM | [16] 0.0019 µM | [9] 0.0148 µM | [10] 0.0372 µM | [2] 0.0235 µM | [3] 0.059 µM | [6] 0.0047 µM | [12] 0.132 µM | [7] 0.0019 µM | [20] 0.0235 µM

Cc1ncc([N+](=O)[O-])n1CC(C)O (stereo not drawn)
active: [14] 11.8 µM | [2] 20.9 µM | [4] 14.8 µM
inactive: [15] | [16] | [11] | [5] | [6]

S=c1nc[nH]c2nc[nH]c12
active: [14] 16.6 µM | [15] 7.43 µM | [16] 13.2 µM | [10] 5.9 µM | [2] 2.96 µM | [11] 7.43 µM | [5] 10.5 µM
inactive: [17]

CC(=O)NC[C@H]1CN(c2ccc(N3CCOCC3)c(F)c2)C(=O)O1
inactive: [1] | [10] | [2] | [11] | [6] | [7]
active: [4] 8.33 µM

O=C1CCc2ccc(OCCCCN3CCN(c4cccc(Cl)c4Cl)CC3)cc2N1
active: [16] 11.8 µM | [19] 20.9 µM | [6] 18.7 µM
inactive: [3]

Cc1ccc(C)c(OCCCC(C)(C)C(=O)O)c1
active: [2] 23.5 µM
inactive: [16] | [3] | [5] | [6] | [7]

Cc1nccn1CC1CCc2c(c3ccccc3n2C)C1=O (stereo not drawn)
active: [2] 26.4 µM | [4] 26.4 µM | [6] 20.9 µM
inactive: [15] | [11]

Nc1ncn([C@H]2C[C@H](O)[C@@H](CO)O2)c(=O)n1
active: [9] 0.132 µM | [4] 0.418 µM
inactive: [10] | [17] | [3] | [11] | [5] | [12]
